Test results published in PubChem BioAssay (NCI).
About 83,000 compounds went through this panel and 20% of them were active in at least one assay; those are over-represented in the sample as a whole.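 Compound tested at a single concentration for 48 hours in 96-well plates; a percent growth value below 10 was scored as active.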 Unmarked numbers belong to inactive results. Activity calls are given as the source filed them.

What follows are compounds tested on NCI-H226 lung (assay: NCI-60 one-dose screen, 48 h (100 = growth as untreated, 0 = no growth, -100 = all killed)). Details: 10 µM unless noted.
For `CC(O)c1cc2ccccc2c(=O)o1` (stereo not drawn), the growth was 89.2%. For `NC/C(=C/F)COc1ccc2nc(NCc3cccnc3)oc2c1`, the growth was 94.3%. `Cc1ccc(NC(=O)N[C@@H](Cc2cc(F)cc(F)c2)C(=O)NC2C(=O)N3C[C@H](O)C[C@H]3C(=O)N3CCCC[C@H]3C(=O)N[C@@H](CO)C(=O)N3C[C@H](C)C[C@H]3C(=O)O[C@H]2C)c(F)c1` (stereo partly drawn) was tested, and the growth was 8.45% (active). `O=c1[nH]c2ccccc2cc1CSc1ccccc1Nc1nccc(-c2ccc(Cl)cc2)n1` gave a growth of 94.1%. Work on `CCn1c(SCC(=O)Nc2cccc(C(=O)/C=C/c3ccc(Br)cc3)c2)nc2ccccc2c1=O` yielded a growth of 88.9%. In the case of `Fc1ccc(-c2cc3nc(C(Cl)Cl)nc(-c4ccc(F)cc4)n3n2)cc1`, the growth is reported as 79.1%. For `CCNC(=O)N1CCc2cc(OC)c(OCCc3ccc(OC)cc3)cc2C1c1ccc(OC)cc1C` (stereo not drawn), the growth was 33.5%. Compound `CCNC(=O)N1CCc2cc(OC)c(OCCc3ccc(OC)cc3)cc2C1c1ccc(Cl)cc1C` (stereo not drawn) has a growth of 32.4%. `COc1cc2nc(Cl)nc(Nc3cccc(C4=Nc5c(N)nc(N)nc5NC(c5ccc(Br)cc5)C4)c3)c2cc1OC` (stereo not drawn) was tested, and the growth was 93%. With `COc1ccc(C(=O)CSc2nc3c(c(Nc4ccc(S(N)(=O)=O)cc4)n2)CCCC3)cc1` the growth was 98%. Work on `Nn1c(N/N=C/c2nc3ccccc3s2)n[nH]c1=S` yielded a growth of 104%. In the case of `Cc1ccc(NC(=O)CNc2cc(C(N)=O)cc(F)c2C)c(Cl)c1`, the growth is reported as 80.5%. Compound `Cc1cccc2c3c(sc12)C(c1ccc(Cl)cc1)c1c(nc(CC(=O)Nc2ccccc2)[nH]c1=O)O3` (stereo not drawn) has a growth of 65.4%. With `C=C(C=O)[C@@H]1CC[C@]2(C)[C@H](C(=O)C=C3[C@H]4C[C@](C)(C(=O)OC)CC[C@]4(C)CC[C@]32C)[C@@]1(C)CCC#N` the growth was -53.6% (active). Work on `Nc1nc(-c2cccc([N+](=O)[O-])c2)c(N=Nc2ccccc2)s1` yielded a growth of 73.1%. Compound `CC(=O)C1=C(C)NC(NNC(N)=S)=NC1c1ccccc1` (stereo not drawn) has a growth of 99.7%. In the case of `COc1cc(OC)c(S(N)(=O)=O)cc1C(C)=O`, the growth is reported as 103%. With `CCOC(=O)c1c(Nc2ccccc2)nn2c(-c3ccc(OC)cc3)ccnc12` the growth was 93.5%. With `N#C/C(=C\c1ccc(-c2ccc(Cl)cc2Cl)o1)c1ccc(F)cc1` the growth was 5.86% (active). `O=S(=O)(Nc1ccc2c(c1)OCO2)c1ccc(-c2cnc(C3CC3)o2)cc1` was tested, and the growth was 55.9%. Work on `COc1ccc(/C=C/C(=O)c2cc(S(N)(=O)=O)c(OC)cc2OC)cc1` yielded a growth of 100%. In the case of `COc1ccc2c(c1)c(-c1cc(N)n3nc(-c4cn(C)c5ccc(OC)cc45)cc3n1)cn2C`, the growth is reported as 126%. With `C#CC(=O)N(c1ccc(OC)cc1OC)C(C(=O)NCC(=O)OCC)c1cccs1` (stereo not drawn) the growth was 93.3%. `CC(C)(C)CC(C)(C)n1nnnc1C(Nc1nccs1)c1cc2cccc3ccc4cccc1c4c32` (stereo not drawn) was tested, and the growth was 3.26% (active). `Cc1ccc2c(c1)C(=O)/C(=C/c1cccc(F)c1)S2` gave a growth of 88.5%. `O=C(Nc1nonc1-c1ccccc1)c1ccc(C(F)(F)F)cc1` gave a growth of 89.4%. `CN1CCN(Cc2ccc(NC(=O)c3cncc(C#Cc4cnc5ccc(N6CCN(C)CC6)nn45)c3)cc2C(F)(F)F)CC1` showed a growth of 28%. With `COc1cccc2c1CN(C(=O)c1ccc(O)c(C(=O)N3Cc4ccc(OCCC[P+](c5ccccc5)(c5ccccc5)c5ccccc5)cc4C3)c1)C2` the growth was 86.9%. In the case of `CCCSc1nc(Nc2ccc(/C(C)=N\NC(N)=S)cc2)c(C#N)c(-c2ccccc2)n1`, the growth is reported as 49.4%. With `C[C@H]1c2[nH]c3ccccc3c2C[C@H]2C(=O)N(CCCCCCC(=O)NO)CC(=O)N21` the growth was 94.6%. `CC1(C)CC[C@]2(C(=O)N3CCOCC3)CC[C@]3(C)C(=CC[C@@H]4[C@@]5(C)C/C(=C/c6ccccn6)C(=O)C(C)(C)[C@@H]5CC[C@]43C)[C@@H]2C1` showed a growth of 76.2%. In the case of `C=C(C)[C@@H]1CC[C@]2(COC)CC[C@]3(C)[C@H](CC[C@@H]4[C@@]5(C)CCCNC(C)(C)[C@@H]5CC[C@]43C)[C@@H]12`, the growth is reported as 74.1%. For `COc1cc(-c2nn(C(C)(C)C)cc2-c2ccnc(NCCCNS(=O)(=O)c3ccccc3)n2)ccc1Cl`, the growth was 66%. Work on `Cc1cc(C)c(N2C(=O)CC(Nc3ccc(Cl)cc3Cl)C2=O)c(C)c1` (stereo not drawn) yielded a growth of 107%.

Each compound was assayed on NCI-H322M lung in the same assay as above. Details: 10 µM unless noted.
Work on `CC(O)c1cc2ccccc2c(=O)o1` (stereo not drawn) yielded a growth of 103%. With `NC/C(=C/F)COc1ccc2nc(NCc3cccnc3)oc2c1` the growth was 111%. `Cc1ccc(NC(=O)N[C@@H](Cc2cc(F)cc(F)c2)C(=O)NC2C(=O)N3C[C@H](O)C[C@H]3C(=O)N3CCCC[C@H]3C(=O)N[C@@H](CO)C(=O)N3C[C@H](C)C[C@H]3C(=O)O[C@H]2C)c(F)c1` (stereo partly drawn) gave a growth of 70.7%. For `O=c1[nH]c2ccccc2cc1CSc1ccccc1Nc1nccc(-c2ccc(Cl)cc2)n1`, the growth was 94.1%. In the case of `CCn1c(SCC(=O)Nc2cccc(C(=O)/C=C/c3ccc(Br)cc3)c2)nc2ccccc2c1=O`, the growth is reported as 94.3%. For `Fc1ccc(-c2cc3nc(C(Cl)Cl)nc(-c4ccc(F)cc4)n3n2)cc1`, the growth was -30.3% (active). For `CCNC(=O)N1CCc2cc(OC)c(OCCc3ccc(OC)cc3)cc2C1c1ccc(OC)cc1C` (stereo not drawn), the growth was 40.1%. Compound `C#CCOC(=O)[C@@H]1CCCN1CC#C` has a growth of 106%. With `CCNC(=O)N1CCc2cc(OC)c(OCCc3ccc(OC)cc3)cc2C1c1ccc(Cl)cc1C` (stereo not drawn) the growth was 46.6%. Work on `COc1cc2nc(Cl)nc(Nc3cccc(C4=Nc5c(N)nc(N)nc5NC(c5ccc(Br)cc5)C4)c3)c2cc1OC` (stereo not drawn) yielded a growth of 98.1%. In the case of `COc1ccc(C(=O)CSc2nc3c(c(Nc4ccc(S(N)(=O)=O)cc4)n2)CCCC3)cc1`, the growth is reported as 107%. In the case of `Nn1c(N/N=C/c2nc3ccccc3s2)n[nH]c1=S`, the growth is reported as 109%. `Cc1ccc(NC(=O)CNc2cc(C(N)=O)cc(F)c2C)c(Cl)c1` was tested, and the growth was 102%. Work on `Cc1cccc2c3c(sc12)C(c1ccc(Cl)cc1)c1c(nc(CC(=O)Nc2ccccc2)[nH]c1=O)O3` (stereo not drawn) yielded a growth of 76.5%. `C=C(C=O)[C@@H]1CC[C@]2(C)[C@H](C(=O)C=C3[C@H]4C[C@](C)(C(=O)OC)CC[C@]4(C)CC[C@]32C)[C@@]1(C)CCC#N` gave a growth of 109%. For `Nc1nc(-c2cccc([N+](=O)[O-])c2)c(N=Nc2ccccc2)s1`, the growth was 76.2%. `CC(=O)C1=C(C)NC(NNC(N)=S)=NC1c1ccccc1` (stereo not drawn) showed a growth of 101%. Compound `COc1cc(OC)c(S(N)(=O)=O)cc1C(C)=O` has a growth of 109%. `CCOC(=O)c1c(Nc2ccccc2)nn2c(-c3ccc(OC)cc3)ccnc12` gave a growth of 87.1%. Compound `O=C(CCn1c[n+](CC(=O)c2ccc(-c3ccccc3)cc2)c2ccccc21)Nc1cccc2cccnc12` has a growth of 82.8%. With `N#C/C(=C\c1ccc(-c2ccc(Cl)cc2Cl)o1)c1ccc(F)cc1` the growth was 93.4%. Work on `O=S(=O)(Nc1ccc2c(c1)OCO2)c1ccc(-c2cnc(C3CC3)o2)cc1` yielded a growth of 64.5%. Compound `COc1ccc(/C=C/C(=O)c2cc(S(N)(=O)=O)c(OC)cc2OC)cc1` has a growth of 77.2%. With `CS(=O)(=O)c1ccc(-n2cc(/C=N/O)c(-c3ccccc3)n2)cc1` the growth was 81.7%. Work on `COc1ccc2c(c1)c(-c1cc(N)n3nc(-c4cn(C)c5ccc(OC)cc45)cc3n1)cn2C` yielded a growth of 101%. `C#CC(=O)N(c1ccc(OC)cc1OC)C(C(=O)NCC(=O)OCC)c1cccs1` (stereo not drawn) gave a growth of 94.4%. Compound `C=CCn1c(SCC(=O)Nc2ccc(C(=O)/C=C/c3cc(OC)c(OC)c(OC)c3)cc2)nnc1-c1c[nH]c2ccccc12` has a growth of 53%. With `CC(C)(C)CC(C)(C)n1nnnc1C(Nc1nccs1)c1cc2cccc3ccc4cccc1c4c32` (stereo not drawn) the growth was 93.9%. `Cc1ccc2c(c1)C(=O)/C(=C/c1cccc(F)c1)S2` was tested, and the growth was 98.2%. `CC1(COc2ccc3ncc(C#Cc4cncc(C(=O)Nc5cccc(C(F)(F)F)c5)c4)n3n2)COC1` gave a growth of 95.9%. In the case of `O=C(Nc1nonc1-c1ccccc1)c1ccc(C(F)(F)F)cc1`, the growth is reported as 86.9%. In the case of `CN1CCN(Cc2ccc(NC(=O)c3cncc(C#Cc4cnc5ccc(N6CCN(C)CC6)nn45)c3)cc2C(F)(F)F)CC1`, the growth is reported as 35.5%. Work on `COc1cccc2c1CN(C(=O)c1ccc(O)c(C(=O)N3Cc4ccc(OCCC[P+](c5ccccc5)(c5ccccc5)c5ccccc5)cc4C3)c1)C2` yielded a growth of 99.1%. `CCCSc1nc(Nc2ccc(/C(C)=N\NC(N)=S)cc2)c(C#N)c(-c2ccccc2)n1` gave a growth of 84.3%. `C[C@H]1c2[nH]c3ccccc3c2C[C@H]2C(=O)N(CCCCCCC(=O)NO)CC(=O)N21` showed a growth of 84.9%. `CC1(C)CC[C@]2(C(=O)N3CCOCC3)CC[C@]3(C)C(=CC[C@@H]4[C@@]5(C)C/C(=C/c6ccccn6)C(=O)C(C)(C)[C@@H]5CC[C@]43C)[C@@H]2C1` gave a growth of 103%. In the case of `C=C(C)[C@@H]1CC[C@]2(COC)CC[C@]3(C)[C@H](CC[C@@H]4[C@@]5(C)CCCNC(C)(C)[C@@H]5CC[C@]43C)[C@@H]12`, the growth is reported as 82.6%. Compound `COc1cc(-c2nn(C(C)(C)C)cc2-c2ccnc(NCCCNS(=O)(=O)c3ccccc3)n2)ccc1Cl` has a growth of 87.2%. With `Cc1cc(C)c(N2C(=O)CC(Nc3ccc(Cl)cc3Cl)C2=O)c(C)c1` (stereo not drawn) the growth was 99.8%.
